Measured values as given in PubChem BioAssay (NCATS).
Records with an inconclusive call do not appear. Active and inactive are the calls of the source. Unless noted, calls follow the shape of the dose curve; as a rule, active = well fitted curve in the direction sought with a large enough effect; inconclusive = small, poorly fitted or top-dose-only effect, or another doubt; inactive = no such curve, though single readings can be large; an effect the other way counts as inactive or inconclusive.

Legend:
[1] = target: alpha-glucosidase (Oryza sativa, rice) (UniProt Q653V4); experiment: Counterscreen for Glucocerebrosidase Inhibitors: qHTS Assay for Rice alpha-Glucosidase at pH 5.0 (AID 997);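 also: 0% = full activity with enzyme and -100% = basal without enzyme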
Summary of the method: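 Rice alpha-glucosidase (4 nM final) with 400 uM 4-methylumbelliferyl-alpha-D-glucopyranoside in citrate buffer pH 5.0, 20 min at room temperature, stopped at pH 10; fluorescence 365/440 nm, compounds 0.7 nM–77 uM, AC50 from Hill fits.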

[2] = target: DNA repair nuclease/redox regulator APEX1 (Homo sapiens) (UniProt P27695); experiment: qHTS Validation Assay for Inhibitors of the Human Apurinic/apyrimidinic Endonuclease 1 (APE1) (AID 1705;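 also: TAMRA fluorescence gain over two minutes as APE1 cuts a quenched THF abasic duplex; % is scaled to controls: 0 for no effect and ±100 for the full control effect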)
Summary of the method: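 Human APE1 was preincubated with compound for 15 min at room temperature, then 50 nM (final) THF-abasic double-stranded DNA substrate bearing 5'-TAMRA and 3'-BHQ-2 was added. Incision-driven fluorescence rise (ex 525/em 598 nm) was read kinetically.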

[3] = Counterscreen for APE1 Inhibitors: Fluorescent Dye Displacement Validation Assay (AID 1707);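 also: plate controls were ThO with dsDNA and no compound for no effect and ThO without dsDNA for full effect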
Summary of the method: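 Thiazole Orange displacement from dsDNA: 250 nM ThO with 50 nM TAMRA-labelled abasic-site (tetrahydrofuran) duplex in 50 mM Tris-HCl pH7.5, 50mM NaCl, 2 mM MgCl2, 0.01% Tween-20. Loss of endpoint fluorescence (ex 480 nm, em 540 nm) flags DNA binders.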

[4] = target: Endonuclease 4 (Escherichia coli (strain K12)) (UniProt P0A6C1); experiment: Counterscreen for APE1 Inhibitors: qHTS Validation Assay for Inhibitors of Endonuclease IV (AID 1708); also: % is scaled to controls: 0 for no effect and ±100 for the full control effect
Summary of the method: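 E. coli EndoIV at 2 nM final, preincubated 15 min at room temperature with compound, then 50 nM TAMRA/BHQ-2 THF abasic-site duplex added. Buffer: 50 mM Tris-HCl pH 7.5, 50 mM NaCl, 2 mM MgCl2, 1 mM DTT, 0.01% Tween-20. Kinetic fluorescence increase, third minus first read.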

[5] = qHTS for differential inhibitors of proliferation of Plasmodium falciparum line 7G8 (AID 1815);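 also: parasite growth measured after three days of incubation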; also: potency is read from the fitted curve at half-maximal effect;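 as to activity change, negative = inhibition: plate controls were vehicle wells for no effect and reference inhibitor wells for full effect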
[6] = qHTS for differential inhibitors of proliferation of Plasmodium falciparum line GB4 (AID 1816); settings: Potency: Plasmodium falciparum GB4 proliferation inhibition;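 also: parasite growth measured after 72 h incubation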; also: potency is read from the fitted curve at half-maximal effect;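 as to activity change, negative = inhibition: 0% = vehicle DMSO and -100% = reference inhibitor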
[7] = qHTS for differential inhibitors of proliferation of Plasmodium falciparum line 3D7 (AID 1876); also: potency is read from the fitted curve at half-maximal effect
[8] = qHTS for differential inhibitors of proliferation of Plasmodium falciparum line D10 (AID 1877);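 also: parasites grown with compound for 72 h before DNA staining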; also: potency is read from the fitted curve at half-maximal effect;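 as to activity change, negative = inhibition: plate controls were vehicle wells for no effect and reference inhibitor wells for full effect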
[9] = qHTS for differential inhibitors of proliferation of Plasmodium falciparum line Dd2 (AID 1882); settings: Potency: Plasmodium falciparum Dd2 proliferation inhibition; also: nearly all actives have a fitted effect of over 65% in size; also: potency is read from the fitted curve at half-maximal effect;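 as to activity change, negative = inhibition: plate controls were DMSO vehicle for no effect and 0.29 µM artemisinin for full effect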
Summary of the method: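 Dd2-infected erythrocytes (0.3% parasitemia, 2.5% hematocrit final) incubated with compound 72 h at 37 C, 5% CO2; lysed with saponin/Triton buffer containing SYBR Green I, incubated overnight in the dark, then read by fluorescence (485/535 nm). Normalized to 0.29 uM artemisinin and DMSO.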

[10] = qHTS for differential inhibitors of proliferation of Plasmodium falciparum line W2 (AID 1883); settings: Potency: Plasmodium falciparum W2 proliferation inhibition;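 also: parasites grown with compound for 72 h before lysis and staining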; also: potency is read from the fitted curve at half-maximal effect;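 as to activity change, negative = inhibition: 0% = vehicle wells and -100% = control inhibitor wells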
[11] = qHTS for differential inhibitors of proliferation of Plasmodium falciparum line HB3 (AID 1886); settings: Potency: Plasmodium falciparum HB3 proliferation inhibition;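 also: parasites grown with compound for 72 h before SYBR Green readout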; also: potency is read from the fitted curve at half-maximal effect;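 as to activity change, negative = inhibition: plate controls were vehicle for no effect and reference inhibitor for full effect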
[12] = target: Alpha-galactosidase A (Homo sapiens) (UniProt P06280); experiment: Counterscreen for Glucocerebrosidase Inhibitors: qHTS Assay for Human alpha-Galactosidase at pH 4.5 (AID 992); also: 0% is about no effect
Summary of the method: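 Enzyme at 2 nM final was combined with compound (0.7 nM to 77 uM) and 80 uM 4-methylumbelliferyl alpha-D-galactopyranoside in 50 mM citric acid, 0.005% Tween-20, pH 4.5. After 20 min at room temperature, fluorescence was read (Ex 365/Em 440 nm); AC50 came from Hill fits.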

[13] = qHTS Assay for Lipid Storage Modulators (AID 1519; calls by dose curve; as to activity change, negative = inhibition: % is scaled to controls: 0 for no effect and ±100 for the full control effect); settings: Drosophila S3 cells, BODIPY lipid droplet/cell ratio, laser cytometry, cells loaded with oleic acid; for activity change, negative = inhibition: at 57.5 µM (top of the series)
Summary of the method: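 Cells seeded at 5,000 per well were treated with compounds over a concentration series and loaded with oleic acid (400 uM, as added). Lipid droplet fluorescence (488 nm excitation, 500-530 nm channel) was read by laser-scanning cytometry and normalized to 20 uM Triacsin C.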

[14] = measured here: cell count channel max response
[15] = measured here: lipid channel max response

Chain of Alpha-galactosidase A (Homo sapiens) (P06280 whole entry, looked up): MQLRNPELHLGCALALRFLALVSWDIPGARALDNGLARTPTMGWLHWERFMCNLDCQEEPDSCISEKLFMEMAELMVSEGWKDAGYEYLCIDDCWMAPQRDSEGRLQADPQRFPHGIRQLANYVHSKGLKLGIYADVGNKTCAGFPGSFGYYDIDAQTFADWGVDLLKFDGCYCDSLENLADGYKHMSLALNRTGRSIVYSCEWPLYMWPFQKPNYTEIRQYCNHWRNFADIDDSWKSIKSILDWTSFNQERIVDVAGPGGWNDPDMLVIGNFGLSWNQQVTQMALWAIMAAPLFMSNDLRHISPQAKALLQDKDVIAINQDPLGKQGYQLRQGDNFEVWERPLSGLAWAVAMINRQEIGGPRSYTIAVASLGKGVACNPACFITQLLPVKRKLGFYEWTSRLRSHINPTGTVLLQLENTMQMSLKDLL
Chain of DNA repair nuclease/redox regulator APEX1 (Homo sapiens) (P27695 whole entry, looked up): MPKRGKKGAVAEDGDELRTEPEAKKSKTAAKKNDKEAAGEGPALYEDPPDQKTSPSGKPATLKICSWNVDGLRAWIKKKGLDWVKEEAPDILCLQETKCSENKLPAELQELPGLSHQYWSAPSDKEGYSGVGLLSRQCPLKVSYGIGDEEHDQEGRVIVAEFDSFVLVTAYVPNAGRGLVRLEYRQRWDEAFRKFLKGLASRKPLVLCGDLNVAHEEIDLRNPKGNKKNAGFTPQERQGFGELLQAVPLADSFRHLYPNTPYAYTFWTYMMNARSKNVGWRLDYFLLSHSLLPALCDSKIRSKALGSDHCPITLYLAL

C[C@]12C=CC(=O)C=C1CC[C@H]1[C@@H]3C[C@@H](O)[C@](O)(C(=O)CO)[C@@]3(C)C[C@H](O)[C@@]12F
inactive: outcome [1] | Potency [2] | outcome [3] | Potency [4] | Potency [5] | Potency [6] | Potency [7] | Potency [8] | Potency [9] | Potency [10] | Potency [11]

CCNC(=O)N1CCN(CCCC(c2ccc(F)cc2)c2ccc(F)cc2)CC1
-45.7%: max response [13, 14]
active: Potency [5] 1580 nM | Potency [6] 1120 nM | Potency [7] 891 nM | Potency [8] 2510 nM | Potency [9] 3160 nM | Potency [10] 282 nM | Potency [11] 1120 nM
-48.7%: max response [13, 15]
inactive: outcome [12] | outcome [1] | activity change, negative = inhibition [13] -0.161% | Potency [2] | outcome [3]

C[C@]12CCC(=O)C=C1CC[C@@H]1[C@@H]2CC[C@@]2(C)[C@H]1CC[C@]2(O)C(=O)CO
12.1%: max response [13, 15]
inactive: outcome [12] | outcome [1] | activity change, negative = inhibition [13] -0.711% | outcome [3] | Potency [4] | Potency [9]
15.6%: max response [13, 14]

C[n+]1cc2c3c(ccc2c2ccc4cc5c(cc4c21)OCO5)OCO3
active: Potency [5] 4470 nM | Potency [6] 2820 nM | Potency [7] 2820 nM | Potency [8] 3550 nM | Potency [9] 6310 nM | Potency [10] 2510 nM | Potency [11] 3160 nM
inactive: outcome [12] | outcome [1] | Potency [2]

OCCN1CCN(CC/C=C2/c3ccccc3Sc3ccc(C(F)(F)F)cc32)CC1
active: Potency [5] 2510 nM | Potency [6] 2240 nM | Potency [7] 2510 nM | Potency [8] 12600 nM | Potency [9] 7940 nM | Potency [10] 1580 nM | Potency [11] 5010 nM
inactive: Potency [2] | outcome [3]

Cc1ccc(/C(=C\CN2CCCC2)c2ccccn2)cc1
inactive: outcome [3] | Potency [4]

C(=C\c1ccccc1)/CN1CCN(C(c2ccccc2)c2ccccc2)CC1
active: Potency [5] 3980 nM | Potency [6] 8910 nM | Potency [9] 11200 nM | Potency [11] 11200 nM
inactive: outcome [12] | outcome [1] | Potency [2] | outcome [3]

Cc1nnc(SCC2=C(C(=O)O)N3C(=O)[C@@H](NC(=O)Cn4cnnn4)[C@H]3SC2)s1
inactive: Potency [2] | outcome [3] | Potency [4] | Potency [7] | Potency [8] | Potency [9] | Potency [11]
